Here are results for seven compounds from PubChem BioAssay (Tox21).

A number with no mark means an inactive call. Results filed as inconclusive are left out. Calls of active or inactive are those of the source. Unless noted, the call rests on the fitted dose curve; in most records, active means well fitted curve in the direction sought with a large enough effect in the repeat runs; inconclusive means weak or mixed curves; inactive means no such curve, though single readings can be large; an effect the other way counts as inactive or inconclusive.

A short description of assay [1]: qHTS assay to identify small molecule agonists of the hypoxia (HIF-1) signaling pathway - cell viability counter screen (AID 1224844; calls by dose curve; further: nearly all actives have a fitted effect of over 50% in size). The method in brief: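 HRE-bla ME-180 cells in medium with 0.5% dialyzed FBS were preincubated 5 hrs at 37C, exposed to compounds for 17 hrs, then viability was read as CellTiter-Glo luminescence after 30 min at room temperature, in the reporter wells.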
In general terms: In qHTS, concentration-response curves come from the screen itself.

A short description of assay [2]: qHTS assay to identify small molecule agonists of H2AX (AID 1224845; active means well fitted activation curve with a large enough effect in the signal ratio in the repeat runs, not every such curve was filed as active; the % refers to the signal ratio). The method in brief: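 Phospho-H2AX Ser139 measured by HTRF (ex 320 nm; em 665 and 620 nm) after 24 hr antibody incubation. Compounds, 15 concentrations, 0.76% DMSO, were applied to CHO-K1 cells for 3hr at 37C before lysis.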
The nature of assay [3]: qHTS assay to identify small molecule agonists of H2AX - cell viability counter screen (AID 1224847; calls by dose curve; further: top concentration of the series differs between compounds; nearly all actives have a fitted effect of over 30% in size). Summed up:
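Viability of CHO-K1 (wild type) cells after 3 hr compound exposure was measured by CellTiter-Glo luminescence.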

The nature of assay [4]: qHTS RealTime-Glo MT Cell Viability Assay in HepG2 cells - 24 hour (AID 1224867). Further: nearly all actives have a fitted effect of over 50% in size. The method in brief: (§1)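 Cell number in HepG2 cultures estimated from NanoLuc luminescence generated by metabolic reduction of a prosubstrate by living cells. The homogeneous, nonlytic format allowed repeated reads at 0, 8, 16, 24, 32 and 40 h of compound exposure.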
Assay [5] is described as follows: A CellTox Green Cytotoxicity Assay to monitor cytotoxicity in HEK293 cells - 0 hour (AID 1224869). Further: nearly all actives have a fitted effect of over 50% in size. Summed up:
(§2)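 HEK293 cells premixed with CellTox Green dye were seeded at 600 cells/well and left 5 h at 37 C/5% CO2 before pin transfer of 23 nL compound in DMSO. Fluorescence from dye bound to dead-cell DNA was read during 40 h treatment.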

A short description of assay [6]: qHTS RealTime-Glo MT Cell Viability Assay in HepG2 cells - 40 hour (AID 1224870). Further: nearly all actives have a fitted effect of over 50% in size. The method in brief: (§3)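 Real-time viability: cells seeded at 600 per well together with NanoLuc and cell-permeant prosubstrate, compounds added after 5 h incubation. Luminescence tracked at 0, 8, 16, 24, 32 and 40 h of exposure.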
Assay [7] can be described thus: A CellTox Green Cytotoxicity Assay to monitor cytotoxicity in HEK293 cells - 40 hour (AID 1224871). Further: nearly all actives have a fitted effect of over 45% in size. Summed up:
as §2

A short description of assay [8]: qHTS RealTime-Glo MT Cell Viability Assay in HepG2 cells - 8 hour (AID 1224873). Further: nearly all actives have a fitted effect of over 55% in size. The method in brief:
as §3

A short description of assay [9]: A CellTox Green Cytotoxicity Assay to monitor cytotoxicity in HEK293 cells - 24 hour (AID 1224875). Further: nearly all actives have a fitted effect of over 45% in size. Summed up:
as §2

The nature of assay [10]: A CellTox Green Cytotoxicity Assay to monitor cytotoxicity in HepG2 cells - 16 hour (AID 1224876). Further: nearly all actives have a fitted effect of over 45% in size. Summed up: (§4)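 HepG2 cells were seeded together with the CellTox Green dye at 600 cells/well, left 5 h at 37 C/5% CO2, then given compounds in DMSO. Fluorescence from dye bound to dead-cell DNA was read repeatedly over 40 h of treatment at 37 C.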
Assay [11] is described as follows: qHTS RealTime-Glo MT Cell Viability Assay in HepG2 cells - 32 hour (AID 1224877). Further: nearly all actives have a fitted effect of over 55% in size. Summed up:
as §1

Assay [12] is described as follows: A CellTox Green Cytotoxicity Assay to monitor cytotoxicity in HepG2 cells - 24 hour (AID 1224878). Further: nearly all actives have a fitted effect of over 45% in size. Further: potency means the concentration at half of the fitted maximal effect. The method in brief:
as §4

Assay [13] in a line: A CellTox Green Cytotoxicity Assay to monitor cytotoxicity in HepG2 cells - 40 hour (AID 1224879). Further: nearly all actives have a fitted effect of over 40% in size. Further: potency means the concentration at half of the fitted maximal effect. The method in brief: as §4
Assay [14] in a line: qHTS RealTime-Glo MT Cell Viability Assay in HEK293 cells - 0 hour (AID 1224880). Further: nearly all actives have a fitted effect of over 45% in size. Further: potency means the concentration at half of the fitted maximal effect. Summed up: (§5)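 HEK293 cells mixed with RealTime-Glo reagents (NanoLuc plus cell-permeant prosubstrate) at 600 cells/well, preincubated 5 h at 37 C/5% CO2, then given 23 nL compound in DMSO. Nonlytic luminescence from viable cells was read at 0, 8, 16, 24, 32 and 40 h.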
Assay [15] can be described thus: qHTS RealTime-Glo MT Cell Viability Assay in HEK293 cells - 32 hour (AID 1224868). Summed up:
(§6)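 Homogeneous bioluminescent viability format in HEK293 cells (600 cells/well). Following 5 h at 37 C/5% CO2, 23 nL compound was pintooled; the signal was measured repeatedly during 40 h incubation.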

The nature of assay [16]: qHTS RealTime-Glo MT Cell Viability Assay in HEK293 cells - 40 hour (AID 1224874). Further: nearly all actives have a fitted effect of over 50% in size. The following applies: RealTime-Glo luminescence; max response: hits give low values. The method in brief:
as §5

Assay [17] can be described thus: qHTS RealTime-Glo MT Cell Viability Assay in HEK293 cells - 16 hour (AID 1224872). Summed up: as §6
Assay [18] is described as follows: qHTS assay to identify small molecule antagonists of the estrogen related receptor (ERR) signaling pathway from Tox21 library (AID 1224848). Further: nearly all actives have a fitted effect of over 50% in size. The method in brief: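 Reading was by luminescence 30 min after ONE-Glo addition. Before that, ERR cells at 2,000 per well had rested 6 h at 37 C/5% CO2 and then received pin-tooled compounds in DMSO for 18 h at 37 C.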
Assay [19] is described as follows: qHTS assay to identify small molecule agonists of the estrogen related receptor (ERR) signaling pathway from Tox21 library (AID 1224849; calls by dose curve; further: nearly all actives have a fitted effect of over 15% in size). The following applies: ERR reporter cell line, ONE-Glo luciferase, 18 h; at 92.4 µM (top of the series) unless noted. Summed up: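 ERR reporter cell line (NTP) seeded, rested 6 h at 37 C/5% CO2, then pinned with Tox21 compounds in DMSO. After 18 h at 37 C, ONE-Glo luciferase luminescence was read following 30 min at room temperature.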

The nature of assay [20]: qHTS assay to identify small molecule agonists of the hypoxia (HIF-1) signaling pathway (AID 1224846; active means well fitted activation curve with a large enough effect in the signal ratio in the repeat runs, not every such curve was filed as active; the % refers to the signal ratio). The method in brief: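 HRE-bla ME-180 cells (beta-lactamase reporter under hypoxia response element) were plated at 2,000 cells/well in medium with 0.5% dialyzed FBS, rested 5 hrs, then given compounds in DMSO for 17 hrs at 37C, 5% CO2. Reporter induction was read with CCF4-AM FRET substrate.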
On the % scale 0 is the no-effect control and ±100 the full control effect.

With `CCC(C)N(C)C(=O)c1cc2ccccc2c(-c2ccccc2Cl)n1` (stereo not drawn), the Potency entry in assay [1], in [2], in [3], in assay [4], in assay [5] and in assay [6] was “inactive” throughout. Further, the Potency result in [7], in assay [8], in assay [9], in [10] and in [11] was “inactive” each time. For the same compound, the Potency in assay [12] is 25.2 µM (active); in [13], 28.2 µM (active); in assay [14], 31.7 µM (active).
Turning to `CN(C)C/C=C(/c1ccc(Br)cc1)c1cccnc1`, the Potency entry in assay [1], in [2], in assay [3], in assay [4], in [15] and in assay [5] was “inactive” in each case. Besides, the Potency entry in assay [6], in assay [7], in [8], in [9], in [10] and in assay [11] was “inactive” in each case. Also, the Potency result in [12] and in assay [13] was “inactive” each time. Besides, the max response in assay [16] was 2.35%.
In the case of `CN(C)CC[C@@H](c1ccc(Br)cc1)c1ccccn1`, the Potency result in [1], in assay [2], in [3], in assay [4], in assay [15] and in assay [5] was “inactive” in each case. Moreover, the Potency result in assay [6], in assay [7], in assay [17], in assay [8], in [9] and in assay [10] was “inactive” throughout. The Potency result in [11], in assay [12], in assay [13] and in assay [14] was “inactive” throughout. In addition, in [16], the max response was -14.2%.
With `Nc1ccc(C(=O)N2CC3CC(CN(Cc4ccccc4)C3)C2)cc1`, the Potency result in assay [1], in assay [2], in assay [18], in assay [4], in assay [5] and in assay [6] was “inactive” in each case. In addition, the Potency result in assay [7], in [17], in assay [8], in [9], in assay [10] and in [11] was “inactive” throughout. Besides, the Potency result in assay [12], in [13] and in [14] was “inactive” each time. The activity change, positive = activation in assay [19] was -11% [at 42.5 µM]. Also, the max response in assay [16] is -8.65%.
For `O=C(c1ccccc1)c1ccc2n1CCC2C(=O)O` (stereo not drawn), the Potency entry in assay [1], in assay [2], in assay [4], in assay [15], in [5] and in assay [6] was “inactive” throughout. In addition, the Potency entry in assay [7], in assay [8], in [9], in assay [10], in [11] and in assay [12] was “inactive” in each case. In addition, the Potency entry in [13] and in [14] was “inactive” in each case. For the same compound, in [16], the max response is 0.683%.
As to `CN(c1nccc(=O)[nH]1)C1CCN(c2nc3ccccc3n2Cc2ccc(F)cc2)CC1`, the Potency entry in assay [1], in assay [3], in assay [4], in [5], in assay [6] and in [7] was “inactive” throughout. Further, the Potency entry in [8], in assay [9], in assay [10], in assay [11], in assay [12] and in assay [13] was “inactive” in each case. Further, the Potency result in [14] is “inactive”. Besides, the result in [20] was inactive.
For the compound `CN(C)CC/C=C1\c2ccccc2COc2ccccc21`, the Potency result in [1], in assay [2], in assay [3], in [4], in [15] and in [5] was “inactive” in each case. In addition, the Potency entry in [6], in assay [7], in assay [17], in assay [8], in [9] and in assay [10] was “inactive” in each case. Besides, the Potency entry in assay [11], in [12] and in assay [14] was “inactive” throughout. In addition, the max response in [16] is 3.53%.
